# From PubChem
# CHX counter: counter-screen hit for Shiga toxin inhibitors, cycloheximide | cell reporter, cycloheximide protein synthesis inhibition counterscreen | max response, % | 300,000 compounds, 12% hits | AID 2314; in the data active means max response mostly above about 13%, no sharp cut-off; inactive means mostly below about 14%; further: read at 38.3 µM for the half of the compounds with a filed dose; 0% is about no effect
# NS1 function inh: influenza NS1 inhibition; Potency, µM (doses to about 46.1 µM), without a hit: at the highest dose activity, positive = more growth; 270,000 compounds, 0.4% hits; calls by dose curve; further: potency means the concentration at half of the fitted maximal effect; actives are rising curves; nearly all actives have a fitted effect of over 50% in size
#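 Growth recovery, yeast-based: influenza A NS1 expressed in S. cerevisiae causes slow growth, and suppressors are detected by OD600. The parent strain without NS1 is used as positive control.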
# Shiga inhibitor: inhibitors of Shiga toxin in Vero cells. Vero cells, Shiga toxin protein synthesis inhibition reporter. inhibition, % at 38.7 µM. 290,000 compounds, 9.2% hits; in the data active means inhibition mostly above about 28%, no sharp cut-off; inactive means mostly below about 43%; further: 0% is about no effect
# Pf growth 48h: P. falciparum growth inhibition at 48 hours (one generation); 310,000 compounds, 5.9% hits; P. falciparum luciferase growth in erythrocytes, 48 h; Potency, µM (series often up to 28.7 µM), inactives show top-dose activity change, negative = inhibition, actives largely listed as inhibitors; further: potency means the concentration at half of the fitted maximal effect; on the % scale 0 is the no-effect control and ±100 the full control effect
#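 Growth was read as firefly luciferase luminescence after a 48 h, 37 C, 5% CO2 exposure of compounds to reporter-bearing P. falciparum cultures (0.1% parasitemia, 2% hematocrit final) in Albumax-supplemented RPMI 1640.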
# Pf growth 96h: P. falciparum growth inhibition at 96 hour, primary screen for plastid delayed-death inhibitors; Potency, µM (titrated, usually from 28.7 µM), without a hit: at the highest dose activity change, negative = inhibition, usual class: inhibitors; 320,000 compounds, 6.9% hits; P. falciparum luciferase reporter growth, 96 h; further: potency means the concentration at half of the fitted maximal effect; on the % scale 0 is the no-effect control and ±100 the full control effect
#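 Luminescence readout: decreased luciferase signal marks inhibited growth of reporter-expressing P. falciparum in infected red cells (2% hematocrit, 0.05% parasitemia final), exposed to compound two generations (96 h, 37 C, 5% CO2).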
# Sm TGR block: S. mansoni TGR enzyme inhibition. purified TGR, DTNB reduction, TNB absorbance 405 nm. Potency, µM (titrated, usually from 114 µM), for the others: at the top dose activity change, negative = inhibition, hits mostly inhibitors. Q962Y6. 360,000 compounds, 3% hits; further: potency means the concentration at half of the fitted maximal effect; on the % scale 0 is the no-effect control and ±100 the full control effect; nearly all actives have a fitted effect of over 60% in size
#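 TGR 20 nM + NADPH 100 uM (dispensed conc.), cpd preinc 15 min RT; start with NADPH (500 uM addition) then DTNB (15 mM addition). Kinetic TNB absorbance, 405 nm filter. Four-parameter Hill fit across titration.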
# * = called active by the depositor; ? = inconclusive; · = no result given; [ ] = dose if it differs, or a comment. A selection: hits, their analogues and other compounds. The true share with any hit is near 21%. Unless noted, the call rests on the fitted dose curve; in most records, active means well fitted curve in the direction sought with a large enough effect; inconclusive means small, poorly fitted or top-dose-only effect, or another doubt; inactive means no such curve, though single readings can be large; an effect the other way counts as inactive or inconclusive.
SMILES,CHX counter,NS1 function inh,Shiga inhibitor,Pf growth 48h,Pf growth 96h,Sm TGR block
COC(=O)C1=C(C)NC(C)=C(C(=O)OC)C1C(=O)OCc1nnc(-c2ccccc2)o1,·,·,·,8.6%,?,5.2%
COc1ccc(Cl)cc1S(=O)(=O)N1CCCC(C(=O)NCc2ccccc2)C1 (stereo not drawn),-0.4,1.4%,-1.4,-16.4%,-11.9%,0.0%
CC(=O)c1ccc(NC(=O)c2ccc(NC(=O)c3ccco3)cc2)cc1,-2.9,17.5%,-14.8,-29.9%,?,17.0%
O=P(c1ccccc1)(c1ccccc1)C(O)c1ccc(Br)cc1 (stereo not drawn),4.9,3.3%,·,?,?,-1.3%
CC(N)=NCCCC(N)C(=O)O (stereo not drawn),·,-5.2%,·,·,·,·
CCN(CC)CCNC(=O)CNC(=S)N(CCCN1CCOCC1)Cc1cccs1,-2.1,-0.5%,-15.7,0.0%,1.65µM*,9.6%
COc1cc(CN2CCCC(C(=O)c3sccc3C)C2)cc(Cl)c1O (stereo not drawn),7.1,-6.4%,-9.9,?,?,?
CN(C)CCCN1C(=O)C(=O)/C(=C(/O)c2ccc3c(c2)OCCO3)C1c1ccco1 (stereo not drawn),1.3,-3.0%,-3.3,14.8%,?,-20.4%
O=C(O)CCC(=O)NNC(=O)COc1ccc2ccccc2c1Br,-1.9,0.1%,17.1,5.5%,11.2%,·
CC(C)C1CCC(C(=O)NC(Cc2ccccc2)C(=O)O)CC1 (stereo not drawn),·,·,·,1.5%,21.1%,·
CC(=O)Nc1ccc(-c2nnc(SCC(=O)NCc3ccco3)n2C)cc1,-3.5,6.9%,2.0,·,6.57µM*,-16.3%
Cc1coc2c1c(C)cc1oc(=O)cc(C)c12,·,·,·,·,·,12.7%
Nc1nnc(SCc2nnc(-c3ccccc3)o2)s1,-2.6,6.5%,-2.3,23.8%,?,·
Cc1ccc(S(=O)(=O)Nc2ccccc2F)cc1C(=O)N1CCN(c2ccccc2O)CC1,·,·,·,?,-2.8%,-23.6%
Cc1nc(C#N)c(N/N=C/c2cccc(Cl)c2)o1,35.9*,-39.0%,53.7*,107.7%,35.8%,-3.3%
CC(=O)N1c2ccc(S(=O)(=O)N(C)CC(=O)Nc3cccc(C)c3)cc2CC1C (stereo not drawn),7.1,-8.0%,-2.2,1.4%,?,17.3%
COc1ccc(C(=O)Nc2ccc(NC(=O)C3CCCCC3)nc2)cc1,6.0,-3.0%,13.4,-14.3%,?,24.4%
Cc1cc(C(C)(C)C)oc1C(=O)N(CC(=O)NC1CCCC1)c1cccc(C(F)(F)F)c1,2.4,11.7%,11.3,9.28µM*,11.7µM*,-13.4%
COc1cc(CN2CCCC(C(=O)c3sccc3C)C2)cc(OC)c1O (stereo not drawn),-0.4,-1.3%,-14.9,10.8%,?,15.8µM*
COc1cccc(C(=O)Nc2ccc(NC(=O)c3ccco3)nc2)c1,62.8*,-55.9%,193.8*,224.9%,·,0.0%
S=C(NCCc1ccccc1)Nc1nccs1,·,·,·,-25.6%,?,2.24µM*
O=C1C=C(NNC(=O)c2cccnc2)CC(c2ccco2)C1 (stereo not drawn),1.1,·,-10.2,7.6%,?,0.3%
CN(Cc1ccccc1)c1ccc(-c2nc(-c3ccncc3)no2)cc1[N+](=O)[O-],·,·,·,·,·,-11.3%
COc1ccc(C(=O)NNC(=O)Cc2nc3nc(C)cc(C)n3n2)cc1,5.8,?,2.0,7.2%,49.3%,0.9%
CN(CCc1ccccn1)C1CCCN(S(=O)(=O)c2ccccc2)C1 (stereo not drawn),-2.1,-12.0%,-4.1,2.5%,78.4%,1.1%
SMILES,CHX counter,NS1 function inh,Shiga inhibitor,Pf growth 48h,Pf growth 96h,Sm TGR block
Cc1ccccc1C(=O)OCc1nnc(-c2ccc(Cl)cc2)o1,24.8*,·,45.3*,18.6%,39.2%,5.1%
COc1ccc(C(=O)C2CCCN(Cc3ccccn3)C2)c(OC)c1 (stereo not drawn),3.4,-0.3%,-16.5,?,3.3%,-13.9%[57.1 µM]
COc1ccc(OCC#CCN2CC(C)OC(C)C2)cc1 (stereo not drawn),-2.2,·,6.4,-16.5%[5.75 µM],?,7.08µM*
O=C(O)c1ccccc1-c1c2cc(Br)c(=O)c(Br)c-2oc2c(Br)c(O)c(Br)cc12,0.7,·,23.8,-10.6%,?,·
Cc1nnc2sc(-c3ccc(NC(=O)CSc4ccc(Cl)cc4)cc3)nn12,-0.3,-57.7%,21.5,5.22µM*,?,-13.4%
Cc1ccc(C(=O)/C=C2\NCCNC2=O)cc1,32.4*,-9.3%,10.1*,161.6%,-29.2%,7.5%
C[C@]12CC[C@@H]3c4ccc(O[C@@H]5O[C@H](C(=O)O)[C@@H](O)[C@H](O)[C@H]5O)cc4CC[C@H]3[C@@H]1C[C@@H](O)[C@@H]2O,-1.8,-5.1%,-0.1,9.1%,-19.6%,39.8µM*
CCCCc1c(C)c2ccc(OCC(C)=O)cc2oc1=O,30.1*,-73.2%,100.0*,47.4%,14.7%,-14.5%
COC(=O)c1ccc(COc2ccc(C=O)cc2OC)o1,11.0,9.1%,4.1,23.1%,-3.6%,8.1%
CC(=O)COc1ccc2c(C)c(-c3ccccc3)c(=O)oc2c1,45.1*,·,58.2*,154.6%,146.4%,1.9%
CN(C(=O)COC(=O)c1cccc(S(=O)(=O)N2CCOCC2)c1)C1CCS(=O)(=O)C1 (stereo not drawn),·,·,·,24.6%,21.9%,0.6%
CC(C)CC(C(=O)NC(C)(C)C)N(CC1CCCO1)C(=O)c1snc(C(N)=O)c1N (stereo not drawn),-1.2,4.5%,11.5,-0.2%,4.1%,6.9%[57.1 µM]
Cc1cc(C(=O)NN=C(Cc2ccccc2)Cc2ccccc2)c(C)o1,28.5*,15.5%,84.0*,-26.5%,-7.6%,-5.2%
Fc1cccc(NCc2cn3ccccc3n2)c1,51.0*,-5.1%,125.9*,-52.1%,20.8%,-21.8%
Cc1ccc(-c2nn(CCC(=O)O)cc2/C=C\C(=O)c2ccc(Br)cc2)cc1,15.9,?,-4.6,?,-3.8%,·
Cc1ccn2cc(C(=O)NCc3ccco3)nc2c1,24.8*,·,58.0*,84.0%,3.5%,?
CCOC(=O)C1CCN(C(=O)CN(c2ccc3c(c2)OCCO3)S(=O)(=O)c2ccccc2)CC1,·,·,·,?,-1.6%,-2.1%
CC1CCN(CCCC(=O)c2ccc(F)cc2)CC1,-1.5,·,-1.6,-18.4%,?,·
CCN(Cc1nc2ccccc2c(=O)[nH]1)Cc1nc2ccsc2c(=O)[nH]1,-2.2,0.0%,-14.1,?,1.47µM*,-2.0%
CCOc1ccc(C2C=C(c3ccccc3)Nc3ncnn32)cc1 (stereo not drawn),-1.5,-105.8%,26.7,?,?,79.4µM*
Cc1c(-c2ccccc2)[nH]n2c(=O)c3c(nc12)CCCC3,28.6*,-26.2%,44.0*,?,?,-0.9%
O=c1[nH]c2ccccc2nc1/C=C/c1ccc(F)cc1,37.3*,?,73.2*,255.1%,65.6%[5.75 µM],-23.0%
Cn1ncc([N+](=O)[O-])c1C(=O)Nc1cccc(Cl)c1,5.9,-0.9%,·,?,-2.4%,3.5%
COc1cccc(N2C(=O)CC(N3CCN(c4ccc([N+](=O)[O-])cc4)CC3)C2=O)c1 (stereo not drawn),-2.2,-2.6%,-11.7,-7.9%,6.8%,?
